Screens as filed in PubChem BioAssay.
Pf apPOL block – Pf-apPOL DNA polymerase inhibition; Recombinant Pf-apPOL, molecular beacon fluorescence, 1.5 h; inhibition, % at 10 µM; actives 0.25% (n = 210,000); AID 1794808
mHTT CaM bind – disrupts binding of mutant huntingtin to calmodulin | P42858 | AlphaScreen His-mHTT/GST-CaM binding, luminescence | inhibition, % at 15 µM | actives 3.6% (n = 190,000) | AID 1671202;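 note: 0% = both proteins with DMSO and 100% = one protein alone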
Active calls of the source: *; i = inactive; . = not tested or not shown; ! = not confirmed by another sample. The list is not random: actives were taken first. Their share in the collection is about 3.6%. Cut-off read from the data, not from the text of the source: active = inhibition above about 50%; inactive = the rest.

SMILES	Pf apPOL block	mHTT CaM bind
N#C/C(=C\c1ccc(Sc2nc3ccccc3[nH]2)o1)c1nc2ccccc2[nH]1	-6	100*
CCOC(=O)/C(C#N)=C/Nc1ccsn1	.	-4
CCN1CCN(Cc2c(O)ccc3c2OC(=Cc2c[nH]c4ccccc24)C3=O)CC1	-6	54*
CC(C)SCCCOc1ccc([N+](=O)[O-])cc1	-1	-3
O=C(NC1CCCCC1)c1ccc2c3c(onc13)-c1ccccc1C2=O	2	42
COc1cccc(C2=NC(C(C)C)NC(c3cc(Br)ccc3O)C2)c1 (centres undefined)	-2	81*
Fc1ccccc1-c1nc(-c2cn(-c3ccccc3)nn2)no1	-1	0
CC(C)Cn1cc2c3c(cccc31)CN(C(=O)c1ccccn1)CC2	-5	88*
CCNC(=O)c1ccc(-n2nc(C)c(C)c2C)nc1	0	3
CCn1cc2c3c(cccc31)CN(C(=O)NC(C)C)CC2	-6	-5
O=C(Nc1cccc2ccc(-n3ccnc3)nc12)c1ccccc1Cl	1	62*
Cc1cc(C)n(-c2nc3c(c(=O)[nH]c(=O)n3C)n2CC(O)COc2ccccc2Cl)n1 (centres undefined)	14	100*
CNc1nccc(N2CCC(CC(=O)N3CCN(c4ccc(OC)cc4)CC3)CC2)n1	-2	21
O=C(/C=C/c1ccccc1)NC(NC1CCCCC1)C(Cl)(Cl)Cl (centres undefined)	112*	-4
COc1ccc(-c2csc(Nc3ccc(S(N)(=O)=O)cc3)n2)cc1OC	-6	50*
O=[N+]([O-])c1cccc(C2Nc3c(Cl)cccc3C3C=CCC32)c1 (centres undefined)	-1	75*!
Cc1ccc(C2=N/C(=C\C(Br)=C\c3ccccc3)C(=O)O2)cc1[N+](=O)[O-]	2	57*
COc1ccc(NC(=O)C2CC(=O)N(C)C(=Nc3cccc(Cl)c3)S2)cc1 (centres undefined)	-7	11
CCN(CC)c1ccc(/C=C2\C(=O)c3ccc(C(=O)O)cc3C2=O)cc1	1	62*
Cc1ccc(-c2csc3c(=O)n(CC(=O)N(C)c4ccc(F)cc4)cnc23)cc1	-3	-5
O=C(Nc1cc(F)cc(F)c1)c1ccc(-c2cccc(F)c2)nc1	4	0
CN(CCO)c1ccc(C#N)cn1	-8	.
COc1ccc(OCc2ccccc2)c(C=O)c1	-35	-29
COc1ccc(CNc2nc(-c3ccc(C)cc3)nnc2C)cc1	2	5
CN(C)C1CCN(Cc2ccc(Br)cc2F)CC1CO (centres undefined)	-2	4
SMILES	Pf apPOL block	mHTT CaM bind
CC(C)C(=O)Oc1coc(CSc2nnc(NC(=O)c3cccs3)s2)cc1=O	74*	82*
Cc1noc(C)c1C1CCCN1Cc1cccc(F)c1F (centres undefined)	-4	-38
OC(COc1ccc(C23CC4CC(CC(C4)C2)C3)cc1)CN1CCOCC1 (centres undefined)	4	6
CC(C)(C)n1nc2c(c1NC(=O)c1cccc([N+](=O)[O-])c1)CSC2	6	67*
COc1cc(C2N(c3ccc(Cl)c(Cl)c3)C(=O)C3CCCN32)cc(OC)c1OC (centres undefined)	-6	100*
Cn1ncc2c(NCCC3=CCCCC3)ncnc21	-62	-7
Cc1cccc(CNC(=O)c2nn(C)c3c2CN(C(=O)C2CC2)CC3)c1	-7	6
Cc1ccc(/C=C2\N=C(c3cccc(F)c3)OC2=O)cc1	63*	6
Brc1ncnc2nc[nH]c12	.	-5
CC1=C(C(=O)Nc2ccccn2)C(c2ccc(OCc3ccccc3)cc2)n2nnnc2N1 (centres undefined)	6	46
CC(=O)Nc1cccc(NC(=O)c2sc3nc(-c4ccccc4)cn3c2C)c1	-2	12
CC(=O)c1cccc(NS(=O)(=O)c2ccc(F)cc2)c1	-6	4
Cc1cc(=O)[nH]c(-c2ccccc2)n1	-2	.
Cc1oc2cc(O)ccc2c(=O)c1-c1ccccc1	0	-3
Cc1ccc2nc(/C(C#N)=C/c3ccc([N+](=O)[O-])o3)[nH]c2c1	-2	-6
CCOc1ccc(N(C(C)C(=O)Nc2ccc(C)c(C)c2)S(C)(=O)=O)cc1 (centres undefined)	-7	3
COc1ccc(C=C2Oc3cc(OS(=O)(=O)c4ccccc4)ccc3C2=O)cc1	-2	-10
COc1cc(-c2nc(N3CCCC(C)C3)c3ccccc3n2)cc(OC)c1OC (centres undefined)	-2	-5
COc1ccc(C(=O)COc2ccc3c(c2)OC(=CC2=Cc4ccccc4OC2)C3=O)cc1OC	-6	58*
O=C1N(Cc2cc(=O)n3ccccc3n2)c2ccccc2C12OCCCO2	-8	52*
O=[N+]([O-])c1ccc(N2CCN(CCO)CC2)c(C=Nc2ccc3c(c2)oc2ccccc23)c1	-3	38
Nc1c2nc[nH]c2c(N)c2[nH]c(=O)c(=O)[nH]c12	.	36
COc1cccc2c1NC(c1ccccc1[N+](=O)[O-])C1CC=CC21 (centres undefined)	-1	73*
COc1cc(/C=C2\C(C)=C([N+](=O)[O-])CS2(=O)=O)ccc1O	-1	87*
Cc1ccc2c(C(=O)NCc3ccc(C)o3)cc(NC(=O)C3CCC3)cc2n1	12	64*
SMILES	Pf apPOL block	mHTT CaM bind
Fc1ccc(Nc2ncc3c(n2)CCN(Cc2ccc4c(c2)OCCO4)C3)cc1	-6	-7
C=C1CCN([C@@H](CC(C)C)C(=O)NCc2ccc(OC)cc2)S(=O)(=O)c2ccccc21	-3	-6
N#CSC(C#N)Cc1ccccc1 (centres undefined)	-7	42
O=C(Cc1ccc([N+](=O)[O-])cc1)NCc1ccc2[nH]c3c(c2c1)CCCC3	28	31
O=C(Nc1ccc(Cl)c(Cl)c1)c1ccc(F)c(S(=O)(=O)NCc2cccs2)c1	5	81*
CN1CC=C2C(C(=O)O)=C(N)C(C#N)(C#N)C(c3ccc(-c4ccccc4)cc3)C2C1 (centres undefined)	1	45
CCOC(=O)C(=NNc1ccccc1)c1csc(N)n1	-11	.
CC(=O)Nc1cc(C(=O)NCc2ccccc2Br)c2ccc(C)nc2c1	33	55*
Cc1cc(=O)[nH]c(-c2cnccn2)n1	-17	94*
CCCNC(=O)c1nc2ccccn2c1-c1ccsc1	-1	-3
CCn1c(CCNC(=O)c2ccccc2)nc2c(C)cccc2c1=O	-6	24
CC1=N/C(=C\c2ccc([N+](=O)[O-])cc2)C(=O)N1c1cc(Cl)ccc1Cl	-1	52*
Cc1cc(NC(=O)CN2CCc3ccccc3C2C(=O)N2CCCCC2)ccc1F (centres undefined)	-1	2
N#CC1=C(N)OC2=C(C(=O)CCC2)C1c1cc(Br)ccc1F (centres undefined)	0	7
O=C1[C@H]2CCC=C[C@H]2[C@H](c2ccccc2Br)N1Cc1ccccc1	8	46
COc1cccc(-c2nc(C3CCN(C(=O)c4ccccn4)CC3)no2)c1	0	11
CO/N=C(\C(=O)NC1C(=O)N2C(C(=O)O)=C(COC(C)=O)CSC12)c1csc(N)n1 (centres undefined)	.	i
